Reference: the supplement of paper PMC10338343
± gives the standard deviation.

Legend:
[1] = tested on: MILI (PIWIL2) piRISC loaded with L1MC piRNA (26 nt); assay: pre-steady-state target cleavage rate (min^-1); guide: L1MC piRNA 5'p-UAACUAAAUACUAUGCAAGCUGUAGG; higher = faster piRNA-guided slicing of the target
Summary of the method: (§1)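 With or without 500 nM GTSF1 partner protein, 1 nM active affinity-purified piRISC carrying one synthetic guide was mixed with 0.1 nM transcribed, DNA-blocked target RNA library in HEPES–potassium acetate buffer at 33 °C for 0–8 or 0–960 min. Uncleaved targets were sequenced and normalised to depth and to weakly complementary targets, three trials were pooled, and k3 was capped at 0.0001 min^-1. The pre-steady-state cleavage rate came from a burst-and-steady-state fit.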

[2] = tested on: EfPiwi piRISC loaded with L1MC piRNA (26 nt); assay: pre-steady-state target cleavage rate (min^-1); auxiliary factor: 500 nM Ephydatia muelleri Gtsf1; guide: L1MC piRNA 5'p-UAACUAAAUACUAUGCAAGCUGUAGG; MIWI and MILI are mouse PIWI proteins and EfPiwi is from a freshwater sponge; tags in brackets are library labels; higher = faster piRNA-guided slicing of the target
Summary of the method: as §1

[3] = auxiliary factor: 500 nM mouse GTSF1
[4] = auxiliary factor: none (no GTSF1)

Sequence	pre-steady-state target cleavage rate [1, 3]	pre-steady-state target cleavage rate [1, 4]	pre-steady-state target cleavage rate [2]
UCCUGGAUCUGCUUGCAUAGUAUUAAGUUA	0.204 ± 0.019	0.00478 ± 0.0026	0.00735 ± 0.0037
UCCUCCUUCAGGUUGCAUAGUAUUUAGUUA	0.239 ± 0.013	0.0102 ± 0.002	0.0528 ± 0.012
UCCUCUACAGCUUGCAUAGUAUUUAGUUA	0.31 ± 0.013	0.00953 ± 0.0028	0.183 ± 0.045
UCCUGGAUGAGCUUGCAUAGUAUUUAGUGUA	0.261 ± 0.041	0.00591 ± 0.0031	0.00866 ± 0.0031
UCCUGGAUCAGCUUGCAUUGUAAUUAGUUA	0.097 ± 0.011	0.00466 ± 0.0022	0.00179 ± 0.0017
UCCUGGACCAGCUUGCAUAGUAUUUAGUUA	0.246 ± 0.02	0.00604 ± 0.0027	0.159 ± 0.037
UCCUGCUACAGCUUGCAUAGUAUUUAGUUUA	0.308 ± 0.018	0.0118 ± 0.0032	0.0608 ± 0.016
UCCUGGAACAGCUUGGAUAGUAAUUAGUUA	0.21 ± 0.025	0.00493 ± 0.0022	0.00719 ± 0.0026
UCCUGGAUGUGCUUGCAAAGUAUUUAGUUA	0.0492 ± 0.011	0.00756 ± 0.0024	0.00905 ± 0.0036
UCCUGGAUGACCUUGCAAAGUAUUUAGUUA	0.0397 ± 0.011	0.00372 ± 0.0031	0.00391 ± 0.0037
UCCUGGAUCAGGUUGCAAAGUAUUUAGUUA	0.121 ± 0.011	0.00902 ± 0.0027	0.0172 ± 0.0054
UCCUGGAUGUGCUUGCAUAGUACUUAGUUA	0.105 ± 0.022	0.00413 ± 0.0024	0.00522 ± 0.0031
UCCUGGAUGAGCUAGCAUAGUUUUUAGUUA	0.0185 ± 0.0066	0.00507 ± 0.0028	0.00278 ± 0.0027
UCCUCCUAGCAGCUUGCAUAGUAUUUAGUUA	0.295 ± 0.018	0.011 ± 0.0028	0.0339 ± 0.0083
UCCUGGAUCACCUAGCAUAGUAUUUAGUUA	0.17 ± 0.025	0.00435 ± 0.0029	0.00614 ± 0.004
UCCUCUCUACAGCUUGCAUAGUAUUUAGUUA	0.28 ± 0.022	0.00895 ± 0.0022	0.0164 ± 0.006
UCCUGGUACAUCUUGCAUAGUAUUUAGUUA	0.237 ± 0.018	0.00962 ± 0.0032	0.0254 ± 0.01
UCCUGCAACACCUUGCAUAGUAUUUAGUUA	0.192 ± 0.026	0.00568 ± 0.0027	0.0123 ± 0.0034
UCCUGGAACAGCGUGCAUAGUAUUUAGUUA	0.282 ± 0.017	0.00797 ± 0.0029	0.0168 ± 0.005
UCCUGGAUCAGCUAGCAUACUAUUUAGUUA	0.0859 ± 0.012	0.00444 ± 0.0019	0.00342 ± 0.0018
UCCUGGAACAGCUUGCAUAGUAGUUAGUUA	0.138 ± 0.018	0.00378 ± 0.0026	0.00926 ± 0.0027
UCCUGGUACAGCUUGCACAGUAUUUAGUUA	0.156 ± 0.013	0.0127 ± 0.0032	0.0505 ± 0.015
UCCUGGUUCAGCUUGCAUAGUAUUAAGUUA	0.186 ± 0.029	0.00855 ± 0.0027	0.00579 ± 0.0021
UCCUCCUACAGCUUGGAUAGUAUUUAGUUA	0.294 ± 0.017	0.0109 ± 0.003	0.057 ± 0.012
UCCUGCUACAGGUUGGAUAGUAUUUAGUUA	0.204 ± 0.018	0.00926 ± 0.0025	0.00793 ± 0.0027
